Rows were chosen to be rich in hits. Some 3.9% of all compounds tested hit in one or more screens of this group.
HSF1 activator – increases HSF-1 driven luciferase reporter signal; activation, % at 9 µM; hit rate 1.7% among 300,000; NIH3T3-HGL HSF-1 luciferase reporter, MG132, 8 h; 100% = twice DMSO control signal; AID 504408;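 active = mean replicate activation of at least 50% with a set share of replicates each reaching 50%; inconclusive = only one of those two conditions met; inactive = mean below 50% and too few replicates reaching it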;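 note: 0% = median of the neutral control wells and 100% = twice that signal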
MITF act – activators of MITF-driven TRPM1 promoter activity in SK-MEL-5 cells. hit rate 0.75% among 300,000. SK-MEL-5 TRPM1-promoter luciferase, 24 h; % of positive control, neutral wells = 0. activation, % at 12.5 µM. AID 588334;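 active = mean activation of at least 80% with every replicate also reaching 80%; inconclusive = mean reaches 80% but some replicate falls short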;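 note: 0% = neutral control wells and 100% = parthenolide positive control wells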
esBAF inh – SWI/SNF esBAF complex inhibition. mouse ES cells, Bmi1-luciferase knock-in reporter, 24 h; 100% = twice the neutral-well signal. reporter increase, % at 12.5 µM. hit rate 2% among 350,000; in the data active = activation above about 40%; inconclusive = no clear call, values can overlap the other calls;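 note: 0% = median of the plate's neutral control wells and 100% = double that signal; a rise in the Bmi1 reporter signal indicates esBAF inhibition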
Wnt act – activates Wnt/beta-catenin signaling in a reporter cell assay. activator, plate reader. activation, % at 9.35 µM. hit rate 1.2% among 300,000. AID 743398; in the data active = activation above about 30%, passing the limit was not always enough; inconclusive = no clear call, values can overlap the other calls;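 note: 0% = neutral control wells and 100% = positive control wells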
HSF1 inh – HSF1 inhibition; hit rate 0.77% among 300,000; activity change, negative = inhibition, % at 7.5 µM (by protocol); AID 2098; NIH3T3-HGL HSE-luciferase, MG132-induced, luminescence 8 h; active compounds read low;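 active = more than half of replicate wells show activity change below -50%, luminescence cut by over half; inconclusive = some wells, but at most half, below -50%; inactive = no replicate well below -50%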;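 note: luciferase reports HSF-1 transcriptional activity via heat shock element; 0% = median of DMSO wells and -100% = zero luminescence signal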
An asterisk follows results filed as active; ? = inconclusive; . = no result shown.

SMILES	HSF1 activator	MITF act	esBAF inh	Wnt act	HSF1 inh
C[C@H](CO)N1C[C@H](C)[C@H](CN(C)S(=O)(=O)c2ccccc2)OCCCC[C@H](C)Oc2ccc(NC(=O)C3CCCCC3)cc2C1=O	.	.	5	.	.
COc1cc(C=C2C(=O)c3ccccc3C2=O)cc(OC)c1	23	.	.	2	-9
Cc1ccc(S(=O)(=O)NC2c3cccc4cccc(c34)C2Sc2nncn2C)cc1 (stereo unspecified)	67*	-3	.	-4	19
COC(=O)c1ccc2c(c1)C(=O)/C(=C/c1ccc(C)cc1)O2	3	64	67*	5	9
OCC1(CCOc2ccccc2)CCN(Cc2ccccc2C(F)(F)F)CC1	-3	3	-4	41*	7
COc1ccc(S(=O)(=O)CCC(=O)Nc2cc(C)ccc2OC)cc1	-73	-10	.	-6	-66*
Cc1cc(Sc2ncnc(N)c2[N+](=O)[O-])ncn1	65*	-77	.	.	51
C/C(=N\OC(=O)c1ccc(C)cc1)c1sc(C)nc1C	-6	23	10	.	3
O=C(NNC(=O)c1cc2cc(Br)ccc2oc1=O)c1ccc(O)cc1	-9	-3	-7	1	-4
Cc1ccc(S(=O)(=O)Nc2ccc3c(c2)C(=O)N([C@H](C)CO)C[C@@H](C)[C@@H](CN(C)C(=O)Nc2ccc(F)cc2)O3)cc1	.	.	0	.	.
CN(c1ccccc1)S(=O)(=O)c1ccc(NC(=O)c2ccc(-c3ccccc3)cc2)cc1	3	-11	2	-1	2
O=C(COc1ccccc1Cl)Nc1ccc2c(c1)OCO2	15	121*	36	2	23
COc1cc2c(cc1OC)CN(c1ccc(C(F)(F)F)cn1)CC2	102*	37	41*	4	66
O=C(O)c1cc2cc(Cl)ccc2[nH]1	.	-12	4	-2	.
COc1cc(/C=N/NC(=O)c2ccoc2C)ccc1O	18	28	.	5	9
COc1cc(Cl)cc(/C=C/c2ccc3ccccc3n2)c1OC(C)=O	183*	74	.	.	158
COc1ccc(OCC(=O)N2CCCC2=O)c([N+](=O)[O-])c1	5	2	-5	0	-3
CCC(=O)Nc1ccc2c(c1)C(=O)N(C)C[C@H](OC)[C@@H](C)CN(C(=O)CN1CCOCC1)[C@@H](C)CO2	.	.	1	.	.
COc1ccc(C2=NN(C(=O)c3cccs3)C(c3ccccc3O)C2)cc1 (stereo unspecified)	29	16	.	1	22
C[C@@H]1CN([C@H](C)CO)C(=O)c2cc(NS(=O)(=O)c3ccc(F)cc3)ccc2O[C@@H](C)CCCCO[C@H]1CN(C)Cc1ccncc1	.	.	1	.	.
O=C(NCc1ccc2c(c1)OCO2)c1cc(-c2ccccc2Cl)on1	-9	-1	5	-4	1
CC(C)(C)OC(=O)COc1ccc(/C=N/NC(=O)CN2CCCCC2)cc1	4	35	52*	6	8
CCn1c(SCc2nc3ccccc3s2)nnc1-c1cccs1	34	24	50*	.	21
CO[C@@H]1CN(C)C(=O)c2ccc(NC(=O)c3ccccc3)cc2OC[C@H](C)N(CC2CC2)C[C@@H]1C	.	.	1	.	.
O=C(NCCc1ccccc1)c1cccc(NC(=O)C2CCCC2)c1	.	22	48*	0	.
SMILES	HSF1 activator	MITF act	esBAF inh	Wnt act	HSF1 inh
C/C(=N\O)c1cccc(Br)c1	-12	11	-3	0	-7
CC(=O)Nc1ccc(NC(=O)c2cccc(-c3cc4ccccc4oc3=O)c2)cc1	25	13	66*	4	15
COC(=O)[C@@H](Cc1c[nH]c2ccccc12)NC(=O)c1ccc2c(c1)OCO2	70*	67	68*	38*	30
Fc1ccccc1CSc1ncnc2c1oc1ccccc12	-7	31	42*	-4	-1
C(=N\Nc1ncnc2nc[nH]c12)/c1cccs1	15	56	10	61*	6
C[C@H]1C=C(C(=O)NCc2ccccc2)O[C@@H](OCc2ccc(CO)cc2)C1	11	5	-5	48*	2
N#Cc1cc2cc3c(cc2nc1N1CCCCC1)OCCO3	-12	102*	70*	32*	-1
